Drawing on PubChem BioAssay AID488896 (Broad Institute, 2010), this text covers inhibition for 87 molecules.

Structures are written as SMILES. The whole screen tested about 320,000 compounds, of which about 3,100 (0.97%) were called active.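 Rule for the calls: active = mean replicate inhibition of at least 70% and a set share of replicates each scoring 70 or more; inconclusive = meets just one of the two criteria; inactive = fails both criteria.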 The full list was thinned out, with actives kept by preference.

Scavenger receptor class B member 1 (Mus musculus), sequence (Q61009 whole entry, looked up): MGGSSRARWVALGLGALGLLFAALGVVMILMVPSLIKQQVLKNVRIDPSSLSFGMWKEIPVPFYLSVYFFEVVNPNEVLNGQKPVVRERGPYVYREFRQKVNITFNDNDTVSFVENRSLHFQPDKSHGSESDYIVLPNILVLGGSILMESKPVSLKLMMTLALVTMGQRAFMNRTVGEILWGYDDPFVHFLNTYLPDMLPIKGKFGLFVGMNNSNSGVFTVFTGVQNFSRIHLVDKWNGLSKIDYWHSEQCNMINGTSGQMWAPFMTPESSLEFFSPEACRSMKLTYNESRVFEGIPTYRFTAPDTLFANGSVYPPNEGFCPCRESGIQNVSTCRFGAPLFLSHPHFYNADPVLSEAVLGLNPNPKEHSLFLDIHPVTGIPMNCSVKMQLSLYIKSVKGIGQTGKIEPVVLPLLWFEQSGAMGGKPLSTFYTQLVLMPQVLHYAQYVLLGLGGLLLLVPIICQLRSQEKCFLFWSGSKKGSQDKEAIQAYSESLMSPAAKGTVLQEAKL

This assay addresses Scavenger receptor class B member 1 (Mus musculus) (UniProt Q61009). Briefly: mouse SR-BI DiI-HDL uptake blockers – ldlA[mSR-BI] cells, fluorescence, single point, primary screen (AID 488896).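 Note: 0% = median of neutral control wells and 100% = median of positive control wells.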 The following applies: ldlA[mSR-BI] CHO cells, 3 h, at 12.5 µM, stronger effect = higher value.
Consider `Cc1cc(C(=O)CSc2nc(N)cc(=O)[nH]2)c(C)n1Cc1ccco1`, for which the inhibition – broadly, the drop in the measured response relative to a control, in per cent – is -21.5% (inactive). To `Cc1cc(C)c(C=NNc2nc3c([nH]2)c(=O)n(C)c(=O)n3C)c(C)c1` belongs -12.4% (inactive); to `O=C(O)c1ccc(/C=N/NC(=O)c2ccc(Br)cc2)cc1`, -48.4% (inactive); to `Cc1cccc(NC(=O)c2sc(-c3ccccc3)nc2-c2ccc([N+](=O)[O-])cc2)c1`, 77.7% (active). To `COc1ccc(NS(=O)(=O)c2ccc(N3CCOCC3)c(NC(=O)/C=C/C(=O)O)c2)cc1` belongs -22.2% (inactive); to `COc1cccc(/C=N/Nc2ccc(S(=O)(=O)Nc3ccccc3C(=O)O)cc2[N+](=O)[O-])c1O`, -4.5% (inactive); to `COc1ccc(-c2csc(Cc3nc(O)cs3)n2)cc1`, 56.2% (inactive).

Turning to `O=C(N/N=C/c1cc(Cl)cc([N+](=O)[O-])c1O)C(O)(c1ccccc1)c1ccccc1`, the inhibition was 77.8% (active). The figure for `CCn1c(-c2cc(OC)ccc2OC)csc1=Nc1c(C)n(C)n(-c2ccccc2)c1=O` is -4.8% (inactive); for `CCOc1cc(NC(=S)NCc2ccco2)c(OCC)cc1NC(=O)c1ccco1` it is 43.4% (inactive). For `Cc1ccc(C(=O)O)cc1NC(=O)c1ccc(Cn2nc(C)c(Cl)c2C)o1`, the inhibition is 4.04% (inactive). Consider `CN(C)C(=S)N=c1ssc(=S)n1Cc1ccco1`, for which the inhibition is 0.753% (inactive). The figure for `CC1(C)N=C(N)NC(Nc2ccc(Cl)cc2)=N1` is -10.1% (inactive); for `Cc1nc2ccccc2c(C(=O)O)c1-c1ccccn1` it is -15.2% (inactive); for `CC(=O)Nc1ccc(C(=O)Nc2cc(S(=O)(=O)N3CCOCC3)ccc2N2CCOCC2)cc1` it is -8.12% (inactive). As to `CC(=O)N1CCN(C(=O)c2cc(-c3ccc(Cl)s3)nc3ccccc23)CC1`, the inhibition is 33.7% (inactive).

Turning to `CCn1c(SCC(=O)N/N=C/C=C/c2ccccc2[N+](=O)[O-])nnc1-c1ccccc1`, the inhibition was 14.2% (inactive). The figure for `CC(C=Cc1ccccc1)=NNS(=O)(=O)c1ccc([N+](=O)[O-])cc1` is -6.47% (inactive). To `COCCOC(=O)c1[nH]c2c(c1C)C(=O)CC(c1ccc(OC)cc1)C2` (configuration not stated) belongs 41.6% (inactive); to `COC(=O)c1cc(Oc2ccc(S(=O)(=O)N3CCOCC3)cc2[N+](=O)[O-])cc(C(=O)OC)c1`, 70.8% (active). Turning to `Cc1ccc(NS(=O)(=O)c2ccc(C)c(NC(=O)COc3ccc4ccccc4c3)c2)c(C)c1`, the inhibition is 78.5% (active). Regarding `CN(C(=O)c1cccc(NC(=O)Cc2cccc(NC(=O)C3CCCN(C(=O)C4CC4)C3)c2)c1)C1CCC1` (configuration not stated), the inhibition was 31.6% (inactive). The figure for `c1ccc(-c2nnc(N3CCOCC3)c3ccccc23)cc1` is 27.8% (inactive); for `Cc1nc(-c2ccc(F)cc2)c(CC(=O)N(C)CC(=O)Nc2c(C)cccc2C)s1` it is -10.6% (inactive). For `Cc1nc(Nc2ccccc2C)c2cnn(C)c2n1`, the inhibition was -3.29% (inactive).

For `COCCNC(=S)N/N=C/c1c(C)[nH]c2ccccc12`, the inhibition was 2.4% (inactive). The figure for `O=C(N/N=C/c1ccc(OC(=O)c2ccccc2Cl)cc1)c1ccc(O)cc1` is 44.4% (inactive); for `COc1ccc(-c2nn(-c3ccccc3)cc2/C=N/Nc2ccccn2)cc1OC` it is 50.1% (inactive).

Consider `Cc1cc(C(=O)CSc2nc(N)cc(=O)[nH]2)c(C)n1CCc1ccc(Cl)cc1`, for which the inhibition was 83.8% (active). The figure for `COc1cc2c(cc1CNC[C@H]1O[C@@H](n3cnc(C(N)=O)n3)[C@H](O)[C@@H]1O)OCO2` is -13.6% (inactive); for `O=C(c1cccc(S(=O)(=O)N2CCCCCC2)c1)N1CCN(Cc2ccccc2)CC1` it is 19.3% (inactive).

For `O=C(Nc1ccc(C(=O)O)cc1)/C(=C/c1ccc([N+](=O)[O-])cc1)NC(=O)c1ccccc1`, the inhibition is -3.79% (inactive). To `COc1ccc(C(=O)Nc2ccc(C3(C#N)CCCC3)cc2)cc1OC` belongs 82% (active); to `COc1ccc2[nH]c3c(c2c1)CCN1C(=O)C(CC(=O)NCCc2ccccn2)C[C@H](C(=O)N2CCOCC2)[C@@]31C` (some centres not stated), -24.1% (inactive). The figure for `COc1ccc(C(CNC(=O)c2cc(S(=O)(=O)Nc3cccc(C)c3)ccc2C)N2CCCC2)cc1` (configuration not stated) is -20.9% (inactive); for `Cc1ccc(C(=O)Nc2ccc3c(c2)OCCO3)cc1S(=O)(=O)N1CCOCC1` it is 50.5% (inactive). The figure for `Cc1ccccc1N1CCN(C(=O)c2cccnc2)CC1` is -2.45% (inactive).

For the molecule `Cc1ccc2c(O)c(Cc3ccccc3)c(=O)[nH]c2n1`, the inhibition is 7.66% (inactive). To `CC(C)(C)c1nnc2sc(SCC(O)=C(C#N)c3nc4ccccc4[nH]3)nn2c1=O` belongs 22.5% (inactive); to `OCC(O)C1OCOC(C(O)CO)C1O` (configuration not stated), -38.2% (inactive). To `O=C(Nc1ccc(S(=O)(=O)N2CCOCC2)cc1)C1CCN(S(=O)(=O)c2ccc(Cl)cc2)CC1` belongs -8.47% (inactive); to `CCOC(=O)[C@H]1[C@H]2COc3ccc(Br)cc3[C@@H]2N2C(=O)CN(C)C(=O)[C@@]12C`, -11.5% (inactive); to `CCOc1ccc(C(=O)Nc2ccc(S(=O)(=O)NCC3CCCO3)cc2)cc1OCC` (configuration not stated), 82.5% (active). The figure for `CC(=O)c1ccc(NC(=O)C(C)OC(=O)c2ccc(NS(=O)(=O)c3ccc4[nH]c(=O)[nH]c4c3)cc2)cc1` (configuration not stated) is 18.7% (inactive). `CCOc1ccc(NC(=O)Nc2cc(C)ccc2OC)cc1`: the inhibition is 10.4% (inactive). The figure for `O=C(c1cc(-c2ccc(Cl)s2)nc2ccccc12)N1CCOCC1` is 19.5% (inactive); for `COc1ccc(-c2ccc3c(c2)C2CC3CCN2CCC#N)cc1` (configuration not stated) it is 33.2% (inactive).

As for `O=C(Nc1ccc(-c2csc(Nc3cccc(C(F)(F)F)c3)n2)cc1)c1cccc(C(F)(F)F)c1`, the inhibition was 109% (active). The figure for `O=C(NCCCO)c1cc2c([nH]c3ccccc32)c(-c2ccc(F)cc2)n1` is 73.4% (active).

Take `CCOc1ccc(NC(=O)CN(C)C(=O)Cc2sc(C)nc2-c2ccc(F)cc2)cc1OCC`: the inhibition is 73.5% (active).

`O=C1CC[C@@H]2CC3(C[C@@H]4CCN1[C@H]24)Nc1cc([N+](=O)[O-])ccc1NC3=NC1CCCCC1` (some centres not stated): the inhibition is 1.95% (inactive). With `COc1ccc(-c2nc3c(s2)CCc2onc(-c4ccc(Br)cc4)c2-3)cc1`, the inhibition is 58.7% (inactive).

Turning to `CCOc1ccc(N/C=C/C(=O)c2cc(OC)c(OC)c(OC)c2)cc1`, the inhibition was 78.7% (active). The figure for `CC(C)=C(NC(=O)c1ccccc1)C(=O)N/N=C(\C)c1ccccc1O` is -7.68% (inactive); for `CC(=O)OC1CCC2(C)C(=CCC3C4CC(=O)N(O)C(=O)C4(C)CCC32)C1` (configuration not stated) it is -19% (inactive). To `O=C(NCC1(N2CCCCC2)CCCCC1)c1cccc(S(=O)(=O)Nc2ccccc2Cl)c1` belongs -8.99% (inactive); to `c1ccc(CCc2ccccn2)cc1`, -7.77% (inactive); to `COc1ccc(/C=C2/CCCc3ccccc3C2=O)cc1`, 12.7% (inactive).

Take `COc1ccc2nc(NC(=O)[C@@H]3CCCN3C(=O)c3cccs3)sc2c1`: the inhibition was 14.9% (inactive). To `O=C(COc1ccc(/C=N/NC(=O)c2ccc(O)cc2)cc1)Nc1ccc([N+](=O)[O-])cc1` belongs 24.6% (inactive); to `CC(C)(C)c1ccc(C(=O)NCCC(=O)NCc2ccco2)cc1`, -4.1% (inactive).

Consider `CCCCN1CC(CO)Oc2cccc(F)c2S1(=O)=O` (configuration not stated), for which the inhibition was -10.7% (inactive).

Turning to `Cc1ccc(C)c(NC(=O)CN(C)C(=O)COc2ccc3ccccc3c2)c1`, the inhibition is 2.83% (inactive).

In the case of `c1ccc(CNc2ncnc3[nH]ncc23)cc1`, the inhibition was -13.5% (inactive).

`COc1ccc(NC(=S)NCC2CCN(c3ccc(OC)cc3)C2)cc1` (configuration not stated): the inhibition was 27.5% (inactive). The figure for `Cc1cccc(NC(=O)Nc2ccc(OCc3ccccc3)cc2)n1` is 17.6% (inactive); for `CCC1([N+](=O)[O-])COC(c2ccc(C)cc2)OC1` (configuration not stated) it is -12.8% (inactive). To `COC(=O)c1c(NC(C)=O)sc(C(=O)Nc2ccccc2OC)c1C` belongs 71.5% (active).

For the molecule `CNc1nc(=O)n(C2CCCO2)cc1C` (configuration not stated), the inhibition is 0.704% (inactive). Take `COc1ccc(CCNC(=O)COc2cc(C)cc3oc(=O)c(C)c(C)c23)cc1OC`: the inhibition is 6.42% (inactive). With `CCC(=O)N1CCc2cc(Br)c(S(=O)(=O)NCCN3CCCCC3CC)cc21` (configuration not stated), the inhibition was 11.6% (inactive). The figure for `COC(=O)CC(CC(=O)OC)n1cccc1` is -7.62% (inactive). The figure for `COC(=O)c1cnc(Nc2cc(C)ccc2OC)c2ccccc12` is 11.3% (inactive); for `O=S1(=O)CSCS(=O)(=O)C1` it is -19.5% (inactive). The figure for `CCOc1ccc(Nc2nc(Cl)nc(N3CCN(c4ccc(OC)cc4)CC3)n2)cc1` is 73.8% (active). Take `Cn1c(N)cc(=O)n(C)c1=S`: the inhibition is -17.8% (inactive). The figure for `O=C1C2C3C=CC(C3)C2C(=O)N1c1ncc([N+](=O)[O-])s1` (configuration not stated) is -8.82% (inactive).

`CCC(=O)c1ccc(OC(=O)/C=C/c2cc(OC)c(OC)c(OC)c2)cc1`: the inhibition was 48.6% (inactive). The figure for `O=C(NNc1c2ccccc2nc2ccccc12)c1cc2ccccc2cc1O` is 117% (active); for `O=C(NNc1nc(N2CCCC2)nc(N2CCCC2)n1)c1ccccc1` it is -25.2% (inactive); for `O=C(NCC1CCCCC1)NCC1CCCCC1` it is -12.9% (inactive). The figure for `C(=N\N1CCN(c2ccccn2)CC1)/C1=C(N2CCOCC2)C(=C/c2ccccc2)/CC1` is 95.8% (active); for `CCCCN(C)CCC(=O)Nc1ccc(Cl)cc1` it is -5.92% (inactive). To `CCOC(=O)c1nc(Nc2ccc(C(=O)OC)cc2)c2ccccc2n1` belongs 33.7% (inactive); to `Cc1nc2ccc(NC(=O)c3cccc(S(=O)(=O)N4CCOCC4)c3)cc2s1`, 72.3% (active).

Take `CCCC(=O)N1CCN(c2nnc(-c3ccc(C)cc3)c3ccccc23)CC1`: the inhibition is 76.8% (active).

In the case of `Cc1ccc(-n2c(SCC(=O)N/N=C/C=C/c3ccccc3[N+](=O)[O-])nc3ccccc3c2=O)cc1`, the inhibition is 74% (active).
